# According to ChEMBL document CHEMBL2218924, “A broad activity screen in support of a chemogenomic map for kinase signalling research and drug discovery” (Biochem J, 2013):
# Columns and labels:
# [1] = biological target: T1, Mitogen-activated protein kinase 13 (Homo sapiens) (UniProt O15264); conditions: at 1 µM
# T1 sequence (whole entry): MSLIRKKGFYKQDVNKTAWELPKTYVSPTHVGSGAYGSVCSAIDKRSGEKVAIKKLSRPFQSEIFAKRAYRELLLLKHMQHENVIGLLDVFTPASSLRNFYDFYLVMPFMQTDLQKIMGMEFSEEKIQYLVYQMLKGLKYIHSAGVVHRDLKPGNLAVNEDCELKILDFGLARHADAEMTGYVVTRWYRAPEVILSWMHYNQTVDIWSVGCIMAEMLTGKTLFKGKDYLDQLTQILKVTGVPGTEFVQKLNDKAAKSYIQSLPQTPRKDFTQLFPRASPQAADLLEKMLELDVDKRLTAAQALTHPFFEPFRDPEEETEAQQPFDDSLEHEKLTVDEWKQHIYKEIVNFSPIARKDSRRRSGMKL
# [2] = biological target: T1, Mitogen-activated protein kinase 13 (Homo sapiens); conditions: at 10 µM
# [3] = biological target: T2, Serine/threonine-protein kinase Sgk2 (Homo sapiens) (UniProt Q9HBY8); conditions: at 10 µM
# T2 sequence (whole entry): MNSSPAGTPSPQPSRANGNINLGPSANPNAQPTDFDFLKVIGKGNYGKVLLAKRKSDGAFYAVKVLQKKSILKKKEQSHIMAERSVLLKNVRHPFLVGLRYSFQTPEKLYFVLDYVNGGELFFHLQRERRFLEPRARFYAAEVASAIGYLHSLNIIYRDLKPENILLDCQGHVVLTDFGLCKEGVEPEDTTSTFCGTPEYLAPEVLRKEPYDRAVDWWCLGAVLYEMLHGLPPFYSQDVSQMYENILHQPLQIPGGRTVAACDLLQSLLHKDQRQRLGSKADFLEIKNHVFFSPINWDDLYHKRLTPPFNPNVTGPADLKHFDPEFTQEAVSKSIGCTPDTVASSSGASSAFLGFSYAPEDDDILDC
# [4] = biological target: Serine/threonine-protein kinase SIK1 (Homo sapiens) (UniProt P57059); conditions: at 1 µM
# [5] = biological target: Serine/threonine-protein kinase SIK1 (Homo sapiens) (UniProt P57059); conditions: at 10 µM
# [6] = biological target: Tyrosine-protein kinase SYK (Homo sapiens) (UniProt P43405); conditions: at 1 µM
# [7] = biological target: T2, Serine/threonine-protein kinase Sgk2 (Homo sapiens); conditions: at 1 µM
# [8] = biological target: Serine/threonine-protein kinase PLK2 (Homo sapiens) (UniProt Q9NYY3); conditions: at 1 µM
# [9] = biological target: Serine/threonine-protein kinase PLK2 (Homo sapiens) (UniProt Q9NYY3); conditions: at 10 µM
# [10] = biological target: Mitogen-activated protein kinase 11 (Homo sapiens) (UniProt Q15759); conditions: at 10 µM
# [11] = biological target: T3, Serine/threonine-protein kinase Sgk1 (Homo sapiens) (UniProt O00141); conditions: at 1 µM
# T3 sequence (whole entry): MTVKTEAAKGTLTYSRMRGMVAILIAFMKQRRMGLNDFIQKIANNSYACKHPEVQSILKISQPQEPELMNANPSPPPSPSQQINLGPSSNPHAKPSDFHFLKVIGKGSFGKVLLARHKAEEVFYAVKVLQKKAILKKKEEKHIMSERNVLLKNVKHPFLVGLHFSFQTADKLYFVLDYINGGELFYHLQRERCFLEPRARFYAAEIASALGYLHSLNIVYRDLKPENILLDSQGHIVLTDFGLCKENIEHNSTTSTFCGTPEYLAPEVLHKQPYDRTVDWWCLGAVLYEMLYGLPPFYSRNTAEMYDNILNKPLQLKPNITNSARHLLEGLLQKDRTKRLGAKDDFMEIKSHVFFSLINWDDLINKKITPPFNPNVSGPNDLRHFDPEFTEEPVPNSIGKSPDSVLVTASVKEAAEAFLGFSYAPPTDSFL
# [12] = biological target: T3, Serine/threonine-protein kinase Sgk1 (Homo sapiens); conditions: at 10 µM
# [13] = biological target: T4, Serine/threonine-protein kinase Sgk3 (Homo sapiens) (UniProt Q96BR1); conditions: at 10 µM
# T4 sequence (whole entry): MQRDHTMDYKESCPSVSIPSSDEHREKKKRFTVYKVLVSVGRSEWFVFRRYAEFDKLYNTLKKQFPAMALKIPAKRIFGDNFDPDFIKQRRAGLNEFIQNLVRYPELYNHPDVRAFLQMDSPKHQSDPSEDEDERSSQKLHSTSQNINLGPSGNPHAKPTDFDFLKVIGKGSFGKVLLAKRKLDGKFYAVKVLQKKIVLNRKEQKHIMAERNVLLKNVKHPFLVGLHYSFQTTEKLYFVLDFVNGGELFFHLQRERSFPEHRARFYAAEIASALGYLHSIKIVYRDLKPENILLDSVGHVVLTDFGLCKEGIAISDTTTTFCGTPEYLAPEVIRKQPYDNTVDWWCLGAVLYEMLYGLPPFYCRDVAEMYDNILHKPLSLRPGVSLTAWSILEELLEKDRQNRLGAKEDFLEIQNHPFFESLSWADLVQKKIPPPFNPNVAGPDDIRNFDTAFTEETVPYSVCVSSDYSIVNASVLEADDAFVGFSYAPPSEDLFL
# [14] = biological target: SRSF protein kinase 2 (Homo sapiens) (UniProt P78362); conditions: at 10 µM
# [15] = biological target: Serine/threonine-protein kinase 33 (Homo sapiens) (UniProt Q9BYT3); conditions: at 10 µM
# [16] = biological target: SRSF protein kinase 1 (Homo sapiens) (UniProt Q96SB4); conditions: at 1 µM
# [17] = biological target: SRSF protein kinase 1 (Homo sapiens) (UniProt Q96SB4); conditions: at 10 µM
# [18] = biological target: SRSF protein kinase 2 (Homo sapiens) (UniProt P78362); conditions: at 1 µM
# [19] = biological target: Serine/threonine-protein kinase 33 (Homo sapiens) (UniProt Q9BYT3); conditions: at 1 µM
# [20] = biological target: Mitogen-activated protein kinase 11 (Homo sapiens) (UniProt Q15759); conditions: at 1 µM
# Chain of Serine/threonine-protein kinase 33 (Homo sapiens) (Q9BYT3 whole entry, looked up): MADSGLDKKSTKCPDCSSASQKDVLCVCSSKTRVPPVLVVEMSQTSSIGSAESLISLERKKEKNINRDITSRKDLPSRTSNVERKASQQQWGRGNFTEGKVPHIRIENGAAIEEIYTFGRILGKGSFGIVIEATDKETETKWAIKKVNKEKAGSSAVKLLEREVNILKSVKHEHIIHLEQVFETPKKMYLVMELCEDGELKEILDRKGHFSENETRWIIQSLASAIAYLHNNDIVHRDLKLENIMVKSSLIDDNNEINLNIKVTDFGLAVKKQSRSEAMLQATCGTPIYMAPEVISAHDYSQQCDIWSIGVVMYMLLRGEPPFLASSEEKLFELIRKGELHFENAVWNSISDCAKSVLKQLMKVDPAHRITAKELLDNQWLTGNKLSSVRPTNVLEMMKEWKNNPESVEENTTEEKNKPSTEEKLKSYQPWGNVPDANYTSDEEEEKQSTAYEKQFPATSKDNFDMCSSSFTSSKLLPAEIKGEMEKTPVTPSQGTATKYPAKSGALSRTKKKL
# Chain of Mitogen-activated protein kinase 11 (Homo sapiens) (Q15759 whole entry): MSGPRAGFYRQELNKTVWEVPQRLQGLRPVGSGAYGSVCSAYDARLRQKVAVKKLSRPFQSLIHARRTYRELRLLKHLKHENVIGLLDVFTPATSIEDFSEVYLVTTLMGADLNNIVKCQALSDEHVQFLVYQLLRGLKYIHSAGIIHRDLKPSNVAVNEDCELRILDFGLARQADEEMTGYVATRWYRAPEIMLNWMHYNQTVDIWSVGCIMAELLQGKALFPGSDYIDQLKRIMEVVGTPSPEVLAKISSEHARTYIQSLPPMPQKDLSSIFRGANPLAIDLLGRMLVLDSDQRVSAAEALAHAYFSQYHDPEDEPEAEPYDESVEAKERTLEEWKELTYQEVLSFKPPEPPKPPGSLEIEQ
# Chain of SRSF protein kinase 1 (Homo sapiens) (Q96SB4 whole entry): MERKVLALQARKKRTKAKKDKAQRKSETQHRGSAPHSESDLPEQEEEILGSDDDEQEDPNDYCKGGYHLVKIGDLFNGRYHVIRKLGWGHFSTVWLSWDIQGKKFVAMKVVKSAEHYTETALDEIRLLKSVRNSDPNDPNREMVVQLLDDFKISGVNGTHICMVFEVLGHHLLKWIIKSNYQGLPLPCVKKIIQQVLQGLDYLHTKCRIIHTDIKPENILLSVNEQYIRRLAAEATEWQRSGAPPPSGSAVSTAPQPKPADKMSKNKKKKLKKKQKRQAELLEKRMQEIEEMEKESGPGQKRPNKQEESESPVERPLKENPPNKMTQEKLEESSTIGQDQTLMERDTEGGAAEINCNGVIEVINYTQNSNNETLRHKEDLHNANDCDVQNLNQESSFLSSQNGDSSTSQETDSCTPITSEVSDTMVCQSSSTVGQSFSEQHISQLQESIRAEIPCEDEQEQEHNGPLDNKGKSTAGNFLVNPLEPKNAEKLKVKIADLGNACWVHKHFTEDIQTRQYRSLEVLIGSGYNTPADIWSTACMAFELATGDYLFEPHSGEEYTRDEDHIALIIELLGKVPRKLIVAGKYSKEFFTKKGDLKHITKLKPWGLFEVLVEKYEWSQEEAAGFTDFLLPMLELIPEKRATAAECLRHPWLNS
# Chain of SRSF protein kinase 2 (Homo sapiens) (P78362 whole entry, looked up): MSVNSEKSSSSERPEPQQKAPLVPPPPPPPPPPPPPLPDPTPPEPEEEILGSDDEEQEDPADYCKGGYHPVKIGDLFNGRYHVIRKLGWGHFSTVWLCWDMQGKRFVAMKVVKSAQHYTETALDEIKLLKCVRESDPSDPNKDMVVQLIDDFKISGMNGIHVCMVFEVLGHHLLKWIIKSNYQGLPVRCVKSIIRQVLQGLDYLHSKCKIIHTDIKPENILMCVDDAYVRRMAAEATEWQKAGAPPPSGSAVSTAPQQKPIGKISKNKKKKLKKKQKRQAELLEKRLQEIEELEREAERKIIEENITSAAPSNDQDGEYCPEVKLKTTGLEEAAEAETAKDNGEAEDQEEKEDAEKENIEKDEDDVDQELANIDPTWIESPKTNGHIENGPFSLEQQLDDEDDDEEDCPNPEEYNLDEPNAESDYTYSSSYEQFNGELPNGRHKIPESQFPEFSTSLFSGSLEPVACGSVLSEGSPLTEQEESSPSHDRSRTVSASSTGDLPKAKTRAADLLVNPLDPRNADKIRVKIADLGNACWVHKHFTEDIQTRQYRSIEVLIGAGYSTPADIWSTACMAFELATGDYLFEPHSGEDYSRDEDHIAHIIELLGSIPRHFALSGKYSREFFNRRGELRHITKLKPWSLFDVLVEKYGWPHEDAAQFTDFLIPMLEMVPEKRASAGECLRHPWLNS
# Chain of Serine/threonine-protein kinase PLK2 (Homo sapiens) (Q9NYY3 whole entry, looked up): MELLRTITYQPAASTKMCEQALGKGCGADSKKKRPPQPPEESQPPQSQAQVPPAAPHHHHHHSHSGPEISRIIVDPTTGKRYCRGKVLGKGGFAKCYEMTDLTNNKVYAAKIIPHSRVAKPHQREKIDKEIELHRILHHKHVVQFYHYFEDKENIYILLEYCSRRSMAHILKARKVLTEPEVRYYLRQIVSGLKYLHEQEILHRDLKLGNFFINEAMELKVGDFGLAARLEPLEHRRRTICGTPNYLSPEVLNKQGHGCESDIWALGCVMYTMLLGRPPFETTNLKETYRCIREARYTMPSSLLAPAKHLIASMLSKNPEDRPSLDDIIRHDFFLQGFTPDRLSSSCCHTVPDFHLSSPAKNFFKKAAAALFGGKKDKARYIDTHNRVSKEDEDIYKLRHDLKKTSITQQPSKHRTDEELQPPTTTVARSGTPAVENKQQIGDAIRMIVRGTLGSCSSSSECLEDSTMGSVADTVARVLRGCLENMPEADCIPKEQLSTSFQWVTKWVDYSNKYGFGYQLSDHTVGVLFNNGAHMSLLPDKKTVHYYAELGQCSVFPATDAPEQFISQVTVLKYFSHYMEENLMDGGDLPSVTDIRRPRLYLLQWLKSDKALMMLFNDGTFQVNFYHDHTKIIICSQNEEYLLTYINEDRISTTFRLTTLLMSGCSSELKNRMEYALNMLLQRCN
# Chain of Serine/threonine-protein kinase SIK1 (Homo sapiens) (P57059 whole entry): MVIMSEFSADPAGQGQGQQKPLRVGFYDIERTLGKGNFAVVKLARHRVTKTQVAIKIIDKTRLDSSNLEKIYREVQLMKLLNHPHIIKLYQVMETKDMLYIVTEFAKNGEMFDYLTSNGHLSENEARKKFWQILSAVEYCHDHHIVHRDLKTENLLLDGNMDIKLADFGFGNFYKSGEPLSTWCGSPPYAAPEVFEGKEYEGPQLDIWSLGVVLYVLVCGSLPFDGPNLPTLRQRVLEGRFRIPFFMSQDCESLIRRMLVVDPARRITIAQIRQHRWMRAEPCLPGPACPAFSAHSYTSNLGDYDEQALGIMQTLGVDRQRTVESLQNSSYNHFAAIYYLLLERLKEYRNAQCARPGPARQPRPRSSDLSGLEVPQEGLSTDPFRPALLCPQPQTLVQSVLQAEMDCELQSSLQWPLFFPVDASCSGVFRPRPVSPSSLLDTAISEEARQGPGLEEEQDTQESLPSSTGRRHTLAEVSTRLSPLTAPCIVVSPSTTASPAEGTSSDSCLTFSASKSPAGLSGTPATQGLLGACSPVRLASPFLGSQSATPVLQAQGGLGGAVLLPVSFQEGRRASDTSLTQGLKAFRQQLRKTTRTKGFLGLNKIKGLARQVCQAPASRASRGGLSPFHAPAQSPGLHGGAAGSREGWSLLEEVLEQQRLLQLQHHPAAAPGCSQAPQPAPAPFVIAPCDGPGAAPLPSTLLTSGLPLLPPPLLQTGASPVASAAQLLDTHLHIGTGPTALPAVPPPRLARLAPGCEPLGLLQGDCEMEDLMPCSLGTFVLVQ
compound,measurement,setting,value
O=C1NC(=O)C(c2cn(CCCO)c3ncccc23)=C1c1cnccn1,residual activity,[1],99%
same,residual activity,[2],94%
same,residual activity,[3],92%
same,residual activity,[4],129%
same,residual activity,[5],84%
same,residual activity,[6],93%
COc1ccc(COc2ccc(Cc3cnc(N)nc3N)cc2OC)cc1,residual activity,[7],108%
same,residual activity,[5],111%
same,residual activity,[6],118%
N#C/C(=C1/Nc2ccccc2S1)c1ccnc(NCCc2cccnc2)n1,residual activity,[1],78%
same,residual activity,[2],48%
same,residual activity,[4],146%
same,residual activity,[5],78%
same,residual activity,[8],97%
same,residual activity,[9],71%
NCCNc1ncc(C(N)=O)c(Nc2cccc(C(F)(F)F)c2)n1,residual activity,[10],104%
same,residual activity,[1],114%
same,residual activity,[2],101%
same,residual activity,[11],81%
same,residual activity,[12],129%
same,residual activity,[7],82%
same,residual activity,[3],78%
same,residual activity,[13],66%
same,residual activity,[4],63%
same,residual activity,[5],20%
same,residual activity,[6],6%
N#Cc1c(NC(=O)c2cccc3ccccc23)sc2c1CCCC2,residual activity,[3],90%
same,residual activity,[13],86%
same,residual activity,[4],136%
same,residual activity,[14],92%
same,residual activity,[15],92%
N#C/C(=C\c1ccc(O)c(O)c1)C(=O)NCc1ccccc1,residual activity,[1],125%
same,residual activity,[11],79%
same,residual activity,[12],32%
same,residual activity,[7],61%
same,residual activity,[3],17%
same,residual activity,[13],73%
same,residual activity,[4],88%
same,residual activity,[5],1%
same,residual activity,[16],100%
same,residual activity,[6],127%
COc1cc2ncnc(Nc3cccc(Cl)c3)c2cc1OC,residual activity,[10],45%
same,residual activity,[1],118%
same,residual activity,[2],109%
same,residual activity,[11],89%
same,residual activity,[12],113%
same,residual activity,[7],77%
same,residual activity,[3],70%
same,residual activity,[4],84%
same,residual activity,[16],101%
same,residual activity,[17],108%
same,residual activity,[18],104%
same,residual activity,[8],109%
same,residual activity,[9],82%
same,residual activity,[6],121%
O=C(Nc1nc2ccccc2n1CCN1CCOCC1)c1cccc([N+](=O)[O-])c1,residual activity,[1],109%
same,residual activity,[2],87%
same,residual activity,[7],108%
same,residual activity,[3],75%
same,residual activity,[4],70%
same,residual activity,[5],73%
same,residual activity,[18],79%
same,residual activity,[14],74%
same,residual activity,[19],83%
same,residual activity,[15],88%
same,residual activity,[6],123%
O=S(=O)(NCCNC/C=C/c1ccc(Br)cc1)c1cccc2cnccc12,residual activity,[3],30%
same,residual activity,[4],137%
same,residual activity,[5],57%
O=c1cc(N2CCOCC2)oc2c(-c3ccccc3)cccc12,residual activity,[1],101%
same,residual activity,[2],71%
same,residual activity,[11],75%
same,residual activity,[13],74%
same,residual activity,[15],78%
CCN1/C(=C/C(C)=O)Sc2ccc(OC)cc21,residual activity,[13],65%
same,residual activity,[19],82%
same,residual activity,[15],58%
O=C1C(Cl)=C(N2C(=O)CCC2=O)C(=O)c2ccccc21,residual activity,[10],92%
same,residual activity,[1],95%
same,residual activity,[2],92%
same,residual activity,[11],90%
same,residual activity,[12],100%
same,residual activity,[3],97%
same,residual activity,[13],82%
same,residual activity,[4],122%
same,residual activity,[5],98%
same,residual activity,[14],88%
same,residual activity,[8],100%
same,residual activity,[9],90%
same,residual activity,[6],100%
COc1ccc(CNC(=O)Nc2ncc([N+](=O)[O-])s2)cc1,residual activity,[14],78%
NC(=O)c1cccc(-c2cc(Nc3ccc(OC(F)(F)F)cc3)ncn2)c1,residual activity,[2],96%
same,residual activity,[12],159%
same,residual activity,[7],92%
same,residual activity,[3],92%
same,residual activity,[4],96%
same,residual activity,[5],7%
same,residual activity,[17],97%
O=C(Nc1ccc(Cl)cc1)c1ccccc1NCc1ccncc1,residual activity,[12],128%
same,residual activity,[3],72%
O=C1Nc2ccccc2/C1=C\c1c(Cl)[nH]c2ccccc12,residual activity,[20],99%
same,residual activity,[3],77%
same,residual activity,[13],79%
same,residual activity,[4],120%
same,residual activity,[18],100%
same,residual activity,[14],83%
same,residual activity,[19],99%
same,residual activity,[15],85%
same,residual activity,[8],99%
same,residual activity,[9],80%
CC(C)N(CCC(=O)c1ccc2ccccc2c1)Cc1ccccc1,residual activity,[11],78%
same,residual activity,[12],100%
same,residual activity,[13],85%
same,residual activity,[4],79%
same,residual activity,[14],85%
same,residual activity,[6],127%
COc1ccc2c(c1)c(C1=C(c3c[nH]c4ccccc34)C(=O)NC1=O)cn2CCCN(C)C,residual activity,[2],100%
same,residual activity,[11],107%
same,residual activity,[12],56%
same,residual activity,[7],80%
same,residual activity,[3],41%
same,residual activity,[4],77%
same,residual activity,[5],34%
same,residual activity,[16],97%
same,residual activity,[17],56%
same,residual activity,[19],71%
same,residual activity,[15],22%
same,residual activity,[6],113%
